In the library only some 3.9% were active in any assay of this set; here they are far more common.
Autofluor counter: counter-screen for toxin protease inhibitors: compound fluorescence; compound autofluorescence counterscreen, microsphere flow cytometry; stronger effect = higher value; fluorescence intensity (concentration not given with the values); 360,000 compounds, 3.1% hits; AID 624483; in the data active = fluorescence intensity above about 16000; inconclusive = no clear call, values can overlap the other calls
BoNT-A LC inh2: BoNT A light chain protease inhibition; inhibition, % at 10 µM; multiplex microsphere protease substrate cleavage, flow cytometry; 360,000 compounds, 0.17% hits; AID 588499; also: plate controls were buffer without enzyme for full effect and enzyme alone for no effect
BH1578 lux ind: induces V. cholerae light production without autoinducers; 350,000 compounds, 0.16% hits; V. cholerae BH1578 lux reporter, luminescence, 6 h; activation, % at 18.7 µM; in the data active = activation mostly above about 9.7%, no sharp cut-off; inconclusive = no clear call, values can overlap the other calls; inactive = mostly below about 3.7%
MazEF act: MazEF (E. coli) toxin RNase activation; activation, % at 20 µM; AID 504720; 350,000 compounds, 0.32% hits; FAM/BHQ RNA-DNA oligo cleavage fluorescence, 5 h; in the data active = activation above about 50%
Target sequence (P0AE70 whole entry, looked up): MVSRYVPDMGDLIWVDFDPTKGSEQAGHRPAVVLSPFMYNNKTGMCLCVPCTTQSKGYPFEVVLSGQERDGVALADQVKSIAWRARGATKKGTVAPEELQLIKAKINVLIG
BoNT-F LC inh: BoNT F light chain protease inhibition | inhibition, % at 10 µM | AID 588497 | 360,000 compounds, 0.22% hits | Multiplex microsphere protease cleavage assay, flow cytometry; in the data active = inhibition above about 35%, passing the limit was not always enough; inconclusive = no clear call, values can overlap the other calls; also: plate controls were buffer without enzyme for full effect and enzyme alone for no effect
Anthrax LF prot: inhibitors of Bacillus anthracis lethal factor protease | 360,000 compounds, 0.12% hits | inhibition, % at 10 µM | multiplex microsphere protease cleavage assay, LF; also: plate controls were buffer without enzyme for full effect and enzyme alone for no effect
Numbers without * were called inactive; i = inactive; ? = inconclusive; · = no result given. Rule as the data show it, unless noted: active = inhibition above about 30%; inconclusive = no clear call, values can overlap the other calls; inactive = below that.

SMILES | Autofluor counter | BoNT-A LC inh2 | BH1578 lux ind | MazEF act | BoNT-F LC inh | Anthrax LF prot
COc1ccc(CNC(=O)N[C@@H](CC(C)C)C(=O)O)cc1OC | ? | -1 | i | 11 | -15 | -2
O=C(c1ccc(N2CCCCC2)c([N+](=O)[O-])c1)N1CCOCC1 | 16276* | 0 | i | 3 | 1 | -3
CN(C)c1nc(NCc2ccccc2)nc(SCC(=O)Nc2ccc(Cl)c(Cl)c2)n1 | 19687* | 0 | i | -5 | -1 | 3
Cc1nc2c(-c3ccccc3)c(C)nn2c(C)c1CCC(=O)N1CCC2(CC1)OCCO2 | ? | ? | -1 | -1 | 62* | ?
CCCn1c(O)c(N=Nc2ccc3ccccc3n2)c2ccccc21 | 9515 | 5 | 0 | 146* | -6 | 3
Cc1ncsc1C(=O)N1N=C2/C(=C/c3ccc(N4CCOCC4)cc3)CCCC2C1c1ccc(N2CCOCC2)cc1 (stereo not given) | 24267* | -2 | 0 | -77 | -4 | -4
Cc1cccc(NC(=S)NNC(=O)c2csc3c2CCCC3)c1 | 16967* | -4 | i | 6 | -6 | -2
N#Cc1ccsc1NC(=O)c1ccc2ncsc2c1 | 3982 | 0 | i | -13 | 1 | -11
CC(C)(C)CC(C)(C)NC1=CC(=O)OC12CCCCC2 | 8007 | 0 | i | 4 | -8 | 1
S=C(NNc1ccc2ccccc2c1)NC1CCCCC1 | 7228 | 7 | i | 18 | -18 | 5
NNS(=O)(=O)c1ccc2c(c1)Cc1cc(S(=O)(=O)NN)ccc1-2 | 3151 | -2 | -1 | 154* | -8 | -2
COc1ccc(CN2CC(C(=O)NCCc3ccccc3)CC2=O)cc1 (stereo not given) | 17837* | 7 | 0 | 0 | 10 | -4
CCCC(=O)Nc1ccc(S(=O)(=O)N2CCc3ccccc32)cc1 | 4072 | 0 | -6 | -5 | 6 | -5
COc1ccccc1-n1nnnc1SCC(=O)Nc1ccccn1 | 19311* | 4 | -1 | 4 | 5 | -10
Brc1ccc(Oc2ncc(CN3CCOCC3)s2)cc1 | 18177* | ? | i | -2 | 12 | -10
CCS(=O)(=O)Nc1ccc(C2=NN(C(=O)c3ccco3)C(c3ccc(C)cc3)C2)cc1 (stereo not given) | 16946* | ? | i | 0 | -2 | -13
Cc1ccc(C(=O)NNC(=O)/C=C\C(=O)O)cc1 | 5357 | -1 | 0 | 11 | 1 | 1
C=CCn1c(CCNC(=O)c2cccs2)nnc1SCC(=O)c1ccc(Br)cc1 | 20927* | -1 | i | -2 | 0 | 1
O=C(COc1ccc2c3c(c(=O)oc2c1)CCCC3)NCc1ccncc1 | 2985 | 10 | 0 | 3 | 7 | 5
CC(C)c1c(O)nc(SCCC(=O)O)[nH]c1=O | 10568 | -1 | -1 | 8 | 3 | 3
C=CCn1c(CCNC(=O)c2cccs2)nnc1SCC(=O)Nc1cccc(C(C)=O)c1 | 3386 | 0 | i | 4 | -9 | -3
COc1cccc(CNC(=O)CCCN2C(=O)C(c3ccccc3)Oc3cccnc32)c1OC (stereo not given) | 5535 | -3 | 1 | 4 | -2 | -1
CCC(=O)Nc1cc(Cl)ccc1C(=O)O | 19235* | ? | i | -5 | 2 | 2
O=C(CSc1nc2nn(-c3ccccc3)c(=O)c-2c2n1CCCCC2)NCCCc1ccccc1 | 3187 | 0 | -2 | -11 | -4 | -4
COc1ccc(NC(=O)N(C)C[C@H]2Oc3ccc(NS(=O)(=O)c4ccccc4)cc3C(=O)N([C@H](C)CO)C[C@@H]2C)cc1 | 2650 | 0 | 0 | 8 | -3 | -2
SMILES | Autofluor counter | BoNT-A LC inh2 | BH1578 lux ind | MazEF act | BoNT-F LC inh | Anthrax LF prot
Cc1ccc(C2Nc3ccc4ccccc4c3C3=C2C(=O)CC(C)(C)C3)o1 (stereo not given) | 21585* | 3 | -3 | -3 | 1 | -8
COc1cc(CN(C)CCc2ccccc2)ccc1OCc1ccccc1 | 8500 | 5 | -12 | -1 | 24 | 0
COc1ccc(Nc2nc(C(=O)NCCCN3CCOCC3)cs2)cc1 | 16850* | -1 | 4 | 4 | -3 | 0
CC(O)(c1ccc(F)c(F)c1)c1nc(-c2cc3ccccc3o2)cs1 (stereo not given) | 2907 | 0 | -1 | · | 2 | -3
COc1ccc(-c2nnc3ccc(SCC(=O)NCC4CCCO4)nn23)cc1 (stereo not given) | 25334* | -6 | 0 | 0 | -11 | -2
CCC(C)C(=O)Nc1cc(Cl)ccc1C(=O)O (stereo not given) | 4561 | 0 | i | 4 | 8 | -4
Cc1sc2nc(CN(Cc3ccccc3)C(=O)NC3CCCCC3)[nH]c(=O)c2c1C | 4141 | 4 | -1 | -9 | 38* | 5
COc1ccc(/C=C/C(=O)O)cc1S(=O)(=O)N1CCCC1 | 3678 | -2 | -1 | 3 | ? | -6
Cc1ccc(-c2nnn(CC(=O)Nc3ccc(S(=O)(=O)N4CCC(C)CC4)cc3)n2)cc1 | 9459 | 0 | 0 | -61 | 0 | -1
COC(=O)C(NC(=O)C(NC(=O)c1ccccc1)C(C)C)C(C)C (stereo not given) | 22539* | 1 | i | 7 | 2 | 1
COc1ccccc1C(=O)N1CCCN(C(=O)c2ccccc2OC)CC1 | 3921 | 0 | 0 | -7 | -3 | 1
O=C(CCCSc1nc2ccccc2s1)NC1=NCCS1 | 23045* | 1 | i | 5 | -5 | 0
O=C(O)c1cc(NN=C2CCN(Cc3ccccc3)CC2)ccc1Cl | 6123 | 7 | 1 | 1 | 42* | -5
O=c1cc(-c2ccc(O)c(O)c2)oc2c1ccc1ccccc12 | 8343 | 2 | i | 119* | -11 | -5
COc1ccc(OC)c(NC(=O)COC(=O)CCNc2ccccc2OC)c1 | 2840 | 0 | 1 | 2 | -6 | -2
CS(=O)(=O)N(CC(=O)N1CCOCC1)c1ccc2c(c1)OCO2 | 3082 | 0 | 0 | 5 | -7 | 0
CCOc1ccc(Nc2nc(NCCN3CCOCC3)nc(OC)n2)cc1 | 22883* | ? | 0 | 7 | 0 | -3
O=C(Nc1cnccn1)c1ccncc1 | 24053* | -3 | 0 | 2 | -4 | -7
O=[N+]([O-])c1ccc(Sc2cccc3cccnc23)c([N+](=O)[O-])c1 | 20643* | ? | -1 | 1 | 6 | -2
CCOC(=O)c1cc2cc3ccccc3cc2[nH]1 | 8411 | 4 | 5 | 3 | 3 | 2
CCC1NC(=O)c2cccnc2-n2c1nc1cc(OC)c(OC)cc1c2=O (stereo not given) | 3806 | -1 | i | -3 | -4 | -6
Cc1ccc(SC(C)C(=O)Nc2cccc(N(C)S(C)(=O)=O)c2)cc1 (stereo not given) | 19657* | 6 | 0 | 5 | 10 | -15
CCOC(=O)C1C(=O)CC(C)(O)C(C(=O)OCC)C1c1ccccc1OC (stereo not given) | 21006* | -1 | i | 2 | 1 | 1
COc1ccc(Nc2nc(OC)nc(N3CCN(c4ccc(OC)cc4)CC3)n2)cc1 | 12487 | -4 | 0 | 9 | -12 | -4
O=S(=O)(NCc1cccs1)c1cccc2cccnc12 | 17165* | -2 | 0 | 1 | -3 | 0
c1ccc2c(c1)nc(NCc1ccc3c(c1)OCO3)n2CCN1CCOCC1 | 2649 | 0 | 0 | 1 | 2 | -1
CN1CCN(C(=O)Nc2cccc3ccccc23)CC1 | 18834* | 3 | 1 | 2 | 3 | -7

From PubChem
